# Records with an inconclusive call do not appear. Activity calls are given as the source filed them. Rule for the calls, unless noted: active = hit-call score of the fitted dose curve at least 0.9, where 1 is the maximum; inconclusive = response in the unintended direction; inactive = score below 0.9.
# Tests used:
# [1] = molecular target: Retinoic acid receptor alpha (Homo sapiens) (UniProt P10276); assay: ATG_DR5_RAR_CIS: Attagene CIS-FACTORIAL HepG2 Assay for human Retinoic Acid Receptor Alpha (RARE), DR5 submotif (AID 2282934; active = hit-call score of the fitted dose curve at least 0.9, where 1 is the maximum; inactive = score below 0.9); settings: HepG2 Attagene cis-factorial RARE DR5 reporter, mRNA; actives raise or lower the signal
# Sequence of Retinoic acid receptor alpha (Homo sapiens) (P10276 whole entry, looked up): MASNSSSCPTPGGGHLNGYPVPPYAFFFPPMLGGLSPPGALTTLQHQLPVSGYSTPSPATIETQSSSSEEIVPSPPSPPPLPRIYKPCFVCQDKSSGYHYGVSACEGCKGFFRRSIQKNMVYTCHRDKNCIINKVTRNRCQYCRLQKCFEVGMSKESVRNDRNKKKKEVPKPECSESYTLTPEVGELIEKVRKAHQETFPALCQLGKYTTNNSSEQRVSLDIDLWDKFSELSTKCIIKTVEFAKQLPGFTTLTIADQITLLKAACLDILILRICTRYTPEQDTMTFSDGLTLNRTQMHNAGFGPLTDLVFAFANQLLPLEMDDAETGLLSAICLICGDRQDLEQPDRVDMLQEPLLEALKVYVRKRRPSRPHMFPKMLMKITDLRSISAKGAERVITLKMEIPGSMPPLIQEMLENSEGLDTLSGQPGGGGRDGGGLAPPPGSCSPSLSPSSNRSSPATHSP
# Method in brief: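 HepG2 cells transiently transfected with multiplexed reporter units under cis (DR5 RARE) promoters, so endogenous transcription factor activity is measured. After 24 h compound exposure, reporter mRNA is quantified by RT-PCR with fluorescent labelling and capillary electrophoresis; bidirectional fitting versus DMSO.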
# [2] = ATG_PPRE_CIS: Attagene CIS-FACTORIAL HepG2 Assay for human Peroxisome Proliferator-activated Response Element (PPRE) (AID 2282958; active = hit-call score of the fitted dose curve at least 0.9, where 1 is the maximum; inactive = score below 0.9); settings: HepG2 PPRE cis-element reporter, Attagene transcription factor profiling; actives raise or lower the signal
# Method in brief: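 HepG2 cells transiently transfected with multiplexed cis-element reporter units measure endogenous transcription factor activity. After 24 h compound exposure, reporter mRNA is quantified by RT-PCR, 6-FAM labeling, HpaI digestion and capillary electrophoresis; bidirectional fits are made against DMSO baseline.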
# [3] = molecular target: Nuclear receptor subfamily 1 group I member 3 (Homo sapiens) (UniProt Q14994); assay: ATG_CAR_TRANS: Attagene TRANS-FACTORIAL HepG2 Assay for human Constitutive Androstane Receptor (CAR) (AID 2282969); settings: HepG2 Attagene TRANS-FACTORIAL CAR reporter;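 note: activators raise reporter mRNA above DMSO so AC50 marks induction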
# Sequence of Nuclear receptor subfamily 1 group I member 3 (Homo sapiens) (Q14994 whole entry, looked up, the tested form may be a part): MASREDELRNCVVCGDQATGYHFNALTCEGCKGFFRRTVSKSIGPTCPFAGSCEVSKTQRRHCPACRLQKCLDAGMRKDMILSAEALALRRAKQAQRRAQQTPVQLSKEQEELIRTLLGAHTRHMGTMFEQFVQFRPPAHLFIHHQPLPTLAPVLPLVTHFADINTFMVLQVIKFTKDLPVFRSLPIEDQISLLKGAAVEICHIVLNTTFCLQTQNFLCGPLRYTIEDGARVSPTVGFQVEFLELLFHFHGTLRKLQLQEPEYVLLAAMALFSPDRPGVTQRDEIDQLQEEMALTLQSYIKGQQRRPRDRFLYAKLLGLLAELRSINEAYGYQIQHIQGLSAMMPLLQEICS
# Method in brief: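 HepG2 cells transiently transfected with multiplexed GAL4-UAS reporter units expressing chimeric NR-Gal4 proteins; compound exposure 24 h. Reporter mRNA measured by RT-PCR, 6-FAM labelling, HpaI digestion and capillary electrophoresis; gain-of-signal fitted against DMSO baseline.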
# [4] = ATG_M_19_TRANS: Attagene TRANS-FACTORIAL HepG2 Assay for M19 Transcription Factor (Internal Marker) (AID 2282974); settings: HepG2 Attagene TRANS-FACTORIAL M19 internal marker reporter
# Method in brief: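 HepG2 cells transiently transfected with multiple GAL4-UAS reporter transcription units were exposed to chemicals for 24 h. Reporter mRNA was read by RT-PCR, 6-FAM primer extension, HpaI digestion and capillary electrophoresis; gain of signal fitted relative to DMSO.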
# [5] = molecular target: Oxysterols receptor LXR-beta (Homo sapiens) (UniProt P55055); assay: ATG_LXRb_TRANS: Attagene TRANS-FACTORIAL HepG2 Assay for human Liver X Receptor beta (LXRb) (AID 2282981); settings: HepG2 Attagene TRANS GAL4-LXRb reporter, mRNA
# Sequence of Oxysterols receptor LXR-beta (Homo sapiens) (P55055 whole entry, looked up, the tested form may be a part): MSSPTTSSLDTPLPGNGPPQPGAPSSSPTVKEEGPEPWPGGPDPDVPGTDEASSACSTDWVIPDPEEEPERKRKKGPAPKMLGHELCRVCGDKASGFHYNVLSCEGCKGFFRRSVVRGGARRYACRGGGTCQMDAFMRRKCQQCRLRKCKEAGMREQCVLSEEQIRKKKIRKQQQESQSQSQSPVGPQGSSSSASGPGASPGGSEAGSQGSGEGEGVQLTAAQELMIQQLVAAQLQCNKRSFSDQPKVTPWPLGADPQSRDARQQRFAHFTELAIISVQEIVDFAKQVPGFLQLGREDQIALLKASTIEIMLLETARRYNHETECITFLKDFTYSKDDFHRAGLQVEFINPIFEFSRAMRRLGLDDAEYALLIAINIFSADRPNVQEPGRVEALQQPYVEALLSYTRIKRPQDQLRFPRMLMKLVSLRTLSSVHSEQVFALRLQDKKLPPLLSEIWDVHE
# Method in brief: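 In this TRANS format, exogenous chimeric NR-Gal4 protein activity, not endogenous factors, drives reporter expression in transfected human HepG2 cells. Exposure lasted 24 h; reporter mRNA was read by fluorescent capillary electrophoresis.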
# [6] = molecular target: human Thyroid Receptor alpha (THRa1), THRA (gene 7067) (UniProt P10827); assay: ATG_THRa1_TRANS: Attagene TRANS-FACTORIAL HepG2 Assay for human Thyroid Receptor alpha (THRa1) (AID 2283014)
# Sequence of human Thyroid Receptor alpha (THRa1), THRA (gene 7067) (P10827 whole entry, looked up, the tested form may be a part): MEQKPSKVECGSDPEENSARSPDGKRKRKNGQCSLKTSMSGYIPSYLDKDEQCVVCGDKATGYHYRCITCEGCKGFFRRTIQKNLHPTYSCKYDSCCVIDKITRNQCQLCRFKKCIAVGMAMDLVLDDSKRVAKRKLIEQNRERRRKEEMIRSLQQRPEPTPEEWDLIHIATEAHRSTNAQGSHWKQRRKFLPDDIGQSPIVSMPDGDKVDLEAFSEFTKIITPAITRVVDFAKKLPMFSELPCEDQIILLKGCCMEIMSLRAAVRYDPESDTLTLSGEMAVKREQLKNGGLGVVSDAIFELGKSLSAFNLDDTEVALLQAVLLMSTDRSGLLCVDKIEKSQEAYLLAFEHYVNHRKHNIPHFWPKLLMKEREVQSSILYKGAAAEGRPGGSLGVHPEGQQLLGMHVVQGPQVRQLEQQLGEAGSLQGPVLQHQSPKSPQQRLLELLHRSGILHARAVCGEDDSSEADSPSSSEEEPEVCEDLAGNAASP
# Method in brief: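 Transient HepG2 transfection, NR-Gal4 chimera driving GAL4-UAS reporters; 24 h compound exposure; total RNA, oligo(dT) RT, PCR, fluorescent primer extension, capillary electrophoresis. Upward direction vs DMSO control.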
# [7] = TOX21_p53_BLA_p2_viability: Viability Assessment in the Tox21 HCT-116 p53 Agonism Beta-lactamase Assay, Phase 2 (AID 2283591);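 note: compound exposure lasted 16 h at 37 °C; actives lower the ATP signal meaning cytotoxicity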
# Method in brief: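 HCT-116 p53-bla cells (4000/well) rested 5 h at 37C, then received compounds in DMSO (217-fold dilution) for 16 h at 37C, 5% CO2. After the CCF4 read, CellTiter-Glo was added; ATP luminescence was read after 30 min at room temperature.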
# [8] = TOX21_p53_BLA_p3_viability: Viability Assessment in the Tox21 HCT-116 p53 Agonism Beta-lactamase Assay, Phase 3 (AID 2283593);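 note: cells exposed to compound for 16 h before reading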
# Method in brief: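 HCT-116 cells (4000/well) rested 5 h at 37C, then got DMSO compounds by pin tool (217-fold dilution) for 16 h at 37C, 5% CO2. After the bla read, CellTiter-Glo was added and luminescence read at 30 min, room temperature.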
# [9] = TOX21_p53_BLA_p4_viability: Viability Assessment in the Tox21 HCT-116 p53 Agonism Beta-lactamase Assay, Phase 4 (AID 2283597);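 note: hits lower the luminescence signal meaning cytotoxicity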
# Method in brief: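 We seeded HCT116 p53 reporter cells at 4000/well and waited 5 h. We then added compounds in DMSO at a 217-fold dilution and incubated for 16 h. Viability was read as CellTiter-Glo luminescence after 30 min at RT.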
# [10] = ATG_GAL4_TRANS: Attagene TRANS-FACTORIAL HepG2 Assay for GAL4 (Internal Marker) (AID 2282976); settings: HepG2 Attagene TRANS GAL4 internal marker reporter
# Method in brief: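 RT-PCR/capillary electrophoresis readout of reporter mRNA. HepG2, transient MRTU transfection (GAL4-UAS reporters), 24 h compound exposure. Background-control endpoint, positive direction vs DMSO baseline.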
# [11] = ATG_M_32_TRANS: Attagene TRANS-FACTORIAL HepG2 Assay for M32 Transcription Factor (Internal Marker) (AID 2282984); settings: HepG2 Attagene TRANS M32 internal marker reporter;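 note: transcript level of a background control reporter unit measured by RT-PCR and capillary electrophoresis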
# Method in brief: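 Human hepatoma HepG2, transient MRTU transfection, 24 h treatment. RNA → RT-PCR → fluorescent primer extension → HpaI digest (2 h, 37 C) → CE. Positive-direction fit vs DMSO.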
# [12] = ACEA_ER_AUC_viability: ACEA Biosciences xCELLigence Real-Time Cell Analysis on Estrogen Receptor Agonism for Viability (AID 2283782);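 note: continuous compound exposure with impedance area under curve over 80 h; hit means loss of impedance signal meaning reduced cell growth or viability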
# Method in brief: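 T-47D human breast cells in phenol red-free RPMI1640 with 10% charcoal-stripped FBS were dosed with an 8-point 1:4 dilution series from 100 uM top final concentration, in duplicate. Impedance-based growth was followed for 80 h; AUC analysed versus DMSO.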
# [13] = CCTE_Harrill_HTTr_Viability_MCF7: CCTE's 6-hour Cell Viability Assessment for the High-Throughput Transcriptomics (HTTr) Platform, in MCF-7 cells cultured in DMEM + 10% fetal bovine serum, Harrill Lab (AID 2284010; active = hit-call score of the fitted dose curve at least 0.9, where 1 is the maximum; inactive = score below 0.9)
# Method in brief: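 MCF-7 cells in DMEM + 10% FBS, 384-well, exposed 6 h to an eight-point dilution series. Membrane integrity scored by high-content imaging of propidium iodide exclusion; bidirectional fit versus DMSO.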
# [14] = CCTE_Harrill_HTTr_Apoptosis_MCF7: CCTE's 6-hour Apoptosis Assessment for the High-Throughput Transcriptomics (HTTr) Platform, in MCF-7 cells cultured in DMEM + 10% fetal bovine serum, Harrill Lab (AID 2284011; active = hit-call score of the fitted dose curve at least 0.9, where 1 is the maximum; inactive = score below 0.9)
# Method in brief: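 Read-out: CellEvent Caspase 3/7 Green signal by high content imaging, gain-of-signal indicating apoptosis. MCF-7 cells, DMEM + 10% FBS, eight-point dilution series, 6 h exposure. Curves fitted bidirectionally relative to DMSO negative control.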
# [15] = molecular target: Oxysterols receptor LXR-alpha (Homo sapiens) (UniProt Q13133); assay: ATG_LXRa_TRANS: Attagene TRANS-FACTORIAL HepG2 Assay for human Liver X Receptor alpha (LXRa) (AID 2282980); settings: HepG2 Attagene TRANS reporter, LXRa transactivation
# Sequence of Oxysterols receptor LXR-alpha (Homo sapiens) (Q13133 whole entry, looked up, the tested form may be a part): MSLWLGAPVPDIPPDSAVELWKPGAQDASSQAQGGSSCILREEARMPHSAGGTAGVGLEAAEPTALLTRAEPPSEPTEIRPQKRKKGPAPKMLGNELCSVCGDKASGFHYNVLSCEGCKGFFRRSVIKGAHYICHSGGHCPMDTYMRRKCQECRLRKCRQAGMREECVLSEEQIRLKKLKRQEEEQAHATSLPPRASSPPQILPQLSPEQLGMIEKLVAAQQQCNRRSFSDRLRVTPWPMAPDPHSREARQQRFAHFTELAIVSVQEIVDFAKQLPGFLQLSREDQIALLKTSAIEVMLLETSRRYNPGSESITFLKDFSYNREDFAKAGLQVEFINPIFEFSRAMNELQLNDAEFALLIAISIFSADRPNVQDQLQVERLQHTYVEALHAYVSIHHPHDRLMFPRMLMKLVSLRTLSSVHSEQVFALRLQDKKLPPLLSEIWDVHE
# Method in brief: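 Read-out: reporter transcript levels by RT-PCR plus capillary electrophoresis, fluorescence intensity. Transiently transfected HepG2, exogenous NR-GAL4 chimera, GAL4-UAS reporters; 24 h compound exposure. Activity = increase over DMSO negative control.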
# [16] = molecular target: Nuclear receptor subfamily 4 group A member 2 (Homo sapiens) (UniProt P43354); assay: ATG_NURR1_TRANS: Attagene TRANS-FACTORIAL HepG2 Assay for human Nuclear Receptor Related Protein 1 (NURR1) (AID 2282985); settings: HepG2 Attagene TRANS reporter, mRNA readout
# Sequence of Nuclear receptor subfamily 4 group A member 2 (Homo sapiens) (P43354 whole entry, looked up): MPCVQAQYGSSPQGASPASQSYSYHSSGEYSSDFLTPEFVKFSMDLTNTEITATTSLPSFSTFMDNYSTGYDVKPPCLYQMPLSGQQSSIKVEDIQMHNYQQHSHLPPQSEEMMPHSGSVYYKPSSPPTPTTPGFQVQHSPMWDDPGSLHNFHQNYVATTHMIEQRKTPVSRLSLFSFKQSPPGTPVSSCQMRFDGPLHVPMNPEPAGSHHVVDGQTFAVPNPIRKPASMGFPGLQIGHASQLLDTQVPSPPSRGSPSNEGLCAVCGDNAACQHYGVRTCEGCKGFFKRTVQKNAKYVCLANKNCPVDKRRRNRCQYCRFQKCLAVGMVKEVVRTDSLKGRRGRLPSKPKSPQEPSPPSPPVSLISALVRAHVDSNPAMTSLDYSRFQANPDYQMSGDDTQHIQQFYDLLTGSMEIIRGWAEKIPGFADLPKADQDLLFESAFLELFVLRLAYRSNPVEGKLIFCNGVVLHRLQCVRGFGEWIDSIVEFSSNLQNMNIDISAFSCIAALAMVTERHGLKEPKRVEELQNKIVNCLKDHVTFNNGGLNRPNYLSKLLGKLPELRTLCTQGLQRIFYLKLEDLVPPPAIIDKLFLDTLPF
# Method in brief: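 After 24 h chemical dosing, total RNA from transiently transfected HepG2 cells was reverse-transcribed and reporter cDNA PCR-amplified, FAM-labelled and analysed by capillary electrophoresis. Activity fitted in positive direction, DMSO as negative control.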
# [17] = molecular target: human RAR-related Orphan Receptor beta (RORb), RORB (gene 6096) (UniProt Q92753); assay: ATG_RORb_TRANS: Attagene TRANS-FACTORIAL HepG2 Assay for human RAR-related Orphan Receptor beta (RORb) (AID 2283010)
# Sequence of human RAR-related Orphan Receptor beta (RORb), RORB (gene 6096) (Q92753 whole entry, looked up, the tested form may be a part): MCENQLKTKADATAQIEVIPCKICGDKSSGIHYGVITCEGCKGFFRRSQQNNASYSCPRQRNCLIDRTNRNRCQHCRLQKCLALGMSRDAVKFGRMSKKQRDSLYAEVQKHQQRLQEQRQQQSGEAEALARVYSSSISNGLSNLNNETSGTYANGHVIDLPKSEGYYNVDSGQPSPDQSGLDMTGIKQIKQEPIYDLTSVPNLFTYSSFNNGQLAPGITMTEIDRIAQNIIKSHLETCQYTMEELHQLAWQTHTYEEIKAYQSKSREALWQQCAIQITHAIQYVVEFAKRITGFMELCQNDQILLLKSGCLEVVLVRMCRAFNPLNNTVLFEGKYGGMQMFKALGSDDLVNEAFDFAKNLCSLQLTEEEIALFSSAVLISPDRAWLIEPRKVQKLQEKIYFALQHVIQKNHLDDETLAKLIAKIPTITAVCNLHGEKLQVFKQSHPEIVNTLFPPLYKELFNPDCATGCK
# Method in brief: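 HepG2 cells transiently transfected with GAL4-UAS reporter units expressing chimeric NR-Gal4 protein; reporter mRNA measured 24 h after dosing by RT-PCR, 6-FAM labelling and capillary electrophoresis. Gain-of-signal fitted relative to DMSO baseline.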
# [18] = molecular target: human Peroxisome Proliferator-activated Receptor delta (PPARd), PPARD (gene 5467) (UniProt Q03181); assay: ATG_PPARd_TRANS: Attagene TRANS-FACTORIAL HepG2 Assay for human Peroxisome Proliferator-activated Receptor delta (PPARd) (AID 2283002)
# Sequence of human Peroxisome Proliferator-activated Receptor delta (PPARd), PPARD (gene 5467) (Q03181 whole entry, looked up, the tested form may be a part): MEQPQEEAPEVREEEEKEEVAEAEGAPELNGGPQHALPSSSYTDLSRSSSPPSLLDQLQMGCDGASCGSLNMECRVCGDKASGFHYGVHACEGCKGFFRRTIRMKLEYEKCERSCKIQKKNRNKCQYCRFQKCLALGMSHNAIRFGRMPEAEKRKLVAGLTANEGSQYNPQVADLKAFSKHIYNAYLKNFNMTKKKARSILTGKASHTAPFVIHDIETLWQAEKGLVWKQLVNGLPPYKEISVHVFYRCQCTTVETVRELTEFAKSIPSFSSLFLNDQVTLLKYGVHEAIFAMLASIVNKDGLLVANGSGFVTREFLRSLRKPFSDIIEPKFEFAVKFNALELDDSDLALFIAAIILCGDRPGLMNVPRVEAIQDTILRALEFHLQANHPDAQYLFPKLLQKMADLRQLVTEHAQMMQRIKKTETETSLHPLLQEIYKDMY
# Method in brief: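 HepG2 cells transiently transfected with multiplexed GAL4-UAS reporter units and exogenous chimeric NR-Gal4 proteins; 24 h compound exposure. Reporter mRNA measured by RT-PCR, 6-FAM labelling, HpaI digestion and capillary electrophoresis; gain of signal versus DMSO.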
# [19] = molecular target: human RAR-related Orphan Receptor gamma (RORg), RORC (gene 6097) (UniProt P51449); assay: ATG_RORg_TRANS: Attagene TRANS-FACTORIAL HepG2 Assay for human RAR-related Orphan Receptor gamma (RORg) (AID 2283011);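 for AC50: potency for induction of reporter transcripts above DMSO so activators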
# Sequence of human RAR-related Orphan Receptor gamma (RORg), RORC (gene 6097) (P51449 whole entry, looked up, the tested form may be a part): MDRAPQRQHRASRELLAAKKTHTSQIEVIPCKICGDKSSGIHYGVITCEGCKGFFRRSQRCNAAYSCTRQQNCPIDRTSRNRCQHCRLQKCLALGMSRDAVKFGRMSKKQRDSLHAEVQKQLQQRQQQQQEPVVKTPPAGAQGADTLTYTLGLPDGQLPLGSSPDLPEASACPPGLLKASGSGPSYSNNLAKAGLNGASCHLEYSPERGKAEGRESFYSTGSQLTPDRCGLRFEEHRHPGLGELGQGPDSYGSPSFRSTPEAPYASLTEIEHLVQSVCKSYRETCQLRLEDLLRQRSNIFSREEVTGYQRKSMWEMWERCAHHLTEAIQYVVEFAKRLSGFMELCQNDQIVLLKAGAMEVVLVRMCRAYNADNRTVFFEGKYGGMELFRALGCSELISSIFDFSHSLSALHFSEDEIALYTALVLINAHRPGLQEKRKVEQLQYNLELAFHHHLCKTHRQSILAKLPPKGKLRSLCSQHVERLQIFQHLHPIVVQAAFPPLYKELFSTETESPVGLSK
# Method in brief: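 Transient MRTU transfection of HepG2 (TRANS format, exogenous NR-Gal4 chimera). 24 h dosing. Total RNA → oligo(dT) RT → PCR → 6-FAM labelling → HpaI cut → CE. Gain vs DMSO.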
# [20] = molecular target: Bile acid receptor (Homo sapiens) (UniProt Q96RI1); assay: ATG_IR1_CIS: Attagene CIS-FACTORIAL HepG2 Assay for human Nuclear Receptor Subfamily 1 Group H Member 4 (NR1H4), IR1 submotif (AID 2282946; active = hit-call score of the fitted dose curve at least 0.9, where 1 is the maximum; inactive = score below 0.9); settings: IR1 reporter transcription, actives raise or lower the signal
# Sequence of Bile acid receptor (Homo sapiens) (Q96RI1 whole entry, looked up): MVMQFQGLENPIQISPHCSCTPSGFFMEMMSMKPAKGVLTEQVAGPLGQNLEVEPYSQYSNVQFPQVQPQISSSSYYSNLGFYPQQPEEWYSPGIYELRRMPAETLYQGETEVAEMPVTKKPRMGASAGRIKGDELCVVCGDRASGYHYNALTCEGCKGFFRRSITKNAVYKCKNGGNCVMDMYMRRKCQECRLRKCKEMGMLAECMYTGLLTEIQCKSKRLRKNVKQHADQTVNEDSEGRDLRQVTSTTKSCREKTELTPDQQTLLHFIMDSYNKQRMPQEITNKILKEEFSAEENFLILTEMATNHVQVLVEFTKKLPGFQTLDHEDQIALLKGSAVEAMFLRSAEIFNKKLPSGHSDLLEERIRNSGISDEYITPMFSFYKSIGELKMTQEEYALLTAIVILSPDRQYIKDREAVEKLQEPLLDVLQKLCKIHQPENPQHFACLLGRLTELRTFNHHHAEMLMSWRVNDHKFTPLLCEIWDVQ
# Method in brief: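 Transient MRTU transfection, HepG2; 24 h dosing; RNA → RT-PCR → 6-FAM primer extension → HpaI digest → capillary electrophoresis fluorescence. Gain/loss of signal fitted relative to DMSO.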
structure (smiles),measurement,setting,value
CC1CCCC1.[C-]#[O+].[C-]#[O+].[C-]#[O+].[Mn],outcome,[1],inactive
same,outcome,[2],inactive
same,outcome,[3],inactive
same,outcome,[4],inactive
same,outcome,[5],inactive
same,outcome,[6],inactive
same,outcome,[7],inactive
same,outcome,[8],inactive
same,outcome,[9],inactive
CN(C)N,outcome,[1],inactive
same,outcome,[10],inactive
same,outcome,[5],inactive
same,outcome,[11],inactive
same,outcome,[8],inactive
same,outcome,[12],inactive
same,outcome,[13],inactive
same,outcome,[14],inactive
CCOC(=O)C1OC1(C)c1ccccc1 (stereo unspecified),outcome,[3],inactive
same,outcome,[4],inactive
same,outcome,[15],inactive
same,outcome,[5],inactive
same,outcome,[11],inactive
same,outcome,[16],inactive
same,outcome,[17],inactive
same,outcome,[7],inactive
same,outcome,[8],inactive
same,outcome,[9],inactive
same,outcome,[12],inactive
O=[N+]([O-])c1cc([N+](=O)[O-])c2ccccc2c1,outcome,[1],inactive
same,outcome,[15],inactive
same,outcome,[5],inactive
same,outcome,[16],inactive
same,outcome,[6],inactive
same,outcome,[7],inactive
same,outcome,[8],inactive
same,outcome,[9],inactive
O=C1Nc2ccc(Cl)cc2C(c2ccccc2)=NC1O (stereo unspecified),outcome,[1],inactive
same,outcome,[2],inactive
same,outcome,[15],inactive
same,outcome,[5],inactive
same,outcome,[18],inactive
same,outcome,[6],inactive
same,outcome,[8],inactive
same,outcome,[9],inactive
same,outcome,[13],inactive
same,outcome,[14],inactive
[CH3][Sn]([Cl])([Cl])[Cl],outcome,[1],inactive
same,outcome,[2],inactive
same,outcome,[3],inactive
same,outcome,[15],inactive
same,outcome,[17],inactive
same,outcome,[19],inactive
same,outcome,[7],inactive
BrCBr,outcome,[2],inactive
same,outcome,[4],inactive
same,outcome,[10],inactive
same,outcome,[15],inactive
same,outcome,[5],inactive
same,outcome,[16],inactive
same,outcome,[18],inactive
same,outcome,[19],inactive
same,outcome,[6],inactive
same,outcome,[7],inactive
same,outcome,[8],inactive
same,outcome,[9],inactive
N#Cc1cccc(C#N)c1,outcome,[1],inactive
same,outcome,[2],inactive
same,outcome,[4],inactive
same,outcome,[10],inactive
same,outcome,[15],inactive
same,outcome,[11],inactive
same,outcome,[7],inactive
same,outcome,[8],inactive
same,outcome,[9],inactive
same,outcome,[12],inactive
C=CC(=O)OCCCCOC(=O)C=C,AC50,[20],65.8 µM (active)
same,outcome,[2],inactive
same,outcome,[5],inactive
same,outcome,[11],inactive
same,outcome,[16],inactive
same,outcome,[18],inactive
same,AC50,[7],69.5 µM (active)
same,AC50,[12],24.2 µM (active)
COC(=O)c1ccccc1S(=O)(=O)NC(=O)Nc1nc(C)cc(C)n1,outcome,[1],inactive
same,outcome,[4],inactive
same,outcome,[15],inactive
same,outcome,[11],inactive
same,outcome,[16],inactive
same,outcome,[17],inactive
same,outcome,[12],inactive
same,outcome,[13],inactive
same,outcome,[14],inactive
CCOC(=O)NC(=S)Nc1ccccc1NC(=S)NC(=O)OCC,outcome,[1],inactive
same,outcome,[11],inactive
same,outcome,[16],inactive
same,outcome,[18],inactive
same,outcome,[17],inactive
same,outcome,[6],inactive
same,outcome,[8],inactive
same,outcome,[9],inactive
same,outcome,[13],inactive
same,outcome,[14],inactive
O=[N+]([O-])c1cc(C(F)(F)F)c(Cl)c([N+](=O)[O-])c1Cl,outcome,[20],inactive
same,outcome,[15],inactive
same,outcome,[5],inactive
same,AC50,[18],41.1 µM (active)
same,AC50,[19],7.97 µM (active)
same,outcome,[6],inactive
same,AC50,[7],35.2 µM (active)
same,AC50,[8],35.6 µM (active)
same,AC50,[9],35.9 µM (active)
[Cl-].[Cl-].[Cl-].[Yb+3],outcome,[10],inactive
same,outcome,[15],inactive
same,outcome,[16],inactive
same,outcome,[17],inactive
same,outcome,[19],inactive
same,outcome,[6],inactive
same,outcome,[7],inactive
same,outcome,[8],inactive
same,outcome,[9],inactive
same,outcome,[12],inactive

# From PubChem BioAssay (EPA / NIEHS)
